IMPase Li inh: IMPase inhibition in cells with lithium potentiation; AID 1457; Potency, µM (top dose mostly 59.4 µM), for inactives: at the highest dose activity, negative = IMPase inhibition, most hits filed as inhibitors; 210,000 compounds, 0.35% hits; CHO-M1 cells, IP1 TR-FRET (IP-One), carbachol + lithium;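 also: IP1 builds up when IMPase is blocked and the TR-FRET signal falls; potency is read from the fitted curve at half-maximal effect; plate controls were basal vehicle for no effect and high inhibitor control for full effect; nearly all actives have a fitted effect of over 50% in size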
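CHO-M1, 2000 cells/well, 16–30 h culture; cpd + low Li+, 30 min 37C; lysis with d2-IP1/Eu-anti-IP1 Ab, 10 min RT; TR-FRET 665/620 ratio and 620 channel; AC50 via Hill.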
IMPase inh: membrane-permeable compound that blocks inositol monophosphatase. CHO-M1 cells, IP1 accumulation, HTRF TR-FRET ratio. 120,000 tested, under 10 active. P97697. inhibition (IP1 accumulation), % at 46.1 µM; active = well fitted curve in the direction sought with a large enough effect in the signal ratio, not every such curve was filed as active; inconclusive = small, poorly fitted or top-dose-only effect, or a change in a side signal; inactive = no such curve, though single readings can be large or run the other way; the % refers to the signal ratio;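 also: cells stimulated with carbachol in lithium chloride buffer; plate controls were DMSO basal wells for no effect and reference inhibitor wells for full effect; higher means more IMPase inhibition seen as more IP1 and lower FRET ratio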
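CHO-M1, 2000 cells/well, cultured 16–30 h; cpd up to 46 uM; carbachol (50 uM solution, stimulation buffer w/ 50 mM LiCl, pH 7.4), 30 min 37C; IP-One TR-FRET, 10 min RT; Ex 320/Em 665, 620; Hill-fit AC50.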
ALDH1A1 block: ALDH1A1 (human) enzyme inhibition. P00352. AID 1030. Purified ALDH1A1, NADH fluorescence, propionaldehyde substrate. 220,000 compounds, 7.3% hits. Potency, µM (top dose mostly 75.3 µM), for the others: at the highest dose activity, negative = inhibition, usual class: inhibitors; active = well fitted inhibition curve with a large enough effect, not every such curve was filed as active; inconclusive = small, poorly fitted or top-dose-only effect, or another doubt; inactive = no such curve, though single readings can be large or run the other way;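 also: potency is read from the fitted curve at half-maximal effect; plate controls were no enzyme wells and a reference inhibitor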
HPGD block: blocks human HPGD enzyme activity; P15428; purified HPGD, NADH fluorescence kinetic, PGE2 substrate; Potency, µM, inactives show top-dose activity change, negative = inhibition, actives largely listed as inhibitors; 150,000 compounds, 4.3% hits; active = well fitted inhibition curve with a large enough effect, not every such curve was filed as active; inconclusive = small, poorly fitted or top-dose-only effect, or another doubt; inactive = no such curve, though single readings can be large or run the other way; also: potency is read from the fitted curve at half-maximal effect
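20 nM HPGD preincubated 15 min at room temperature with compound in 50 mM Tris-HCl pH 8, 0.01% Tween 20. Started with 1 mM NAD+ and 30 uM prostaglandin E2; NADH fluorescence (360/450 nm) read 5 times over 30-s intervals, last minus first.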
ALOX12 inhib: blocks human 12-lipoxygenase activity; AID 1452; 150,000 compounds, 0.12% hits; purified 12-hLO, xylenol orange hydroperoxide absorbance; P18054; Potency, µM (top dose mostly 57.1 µM), inactives show top-dose activity change, negative = inhibition, actives largely listed as inhibitors; also: potency is read from the fitted curve at half-maximal effect; nearly all actives have a fitted effect of over 55% in size
Target sequence (P18054 whole entry, looked up): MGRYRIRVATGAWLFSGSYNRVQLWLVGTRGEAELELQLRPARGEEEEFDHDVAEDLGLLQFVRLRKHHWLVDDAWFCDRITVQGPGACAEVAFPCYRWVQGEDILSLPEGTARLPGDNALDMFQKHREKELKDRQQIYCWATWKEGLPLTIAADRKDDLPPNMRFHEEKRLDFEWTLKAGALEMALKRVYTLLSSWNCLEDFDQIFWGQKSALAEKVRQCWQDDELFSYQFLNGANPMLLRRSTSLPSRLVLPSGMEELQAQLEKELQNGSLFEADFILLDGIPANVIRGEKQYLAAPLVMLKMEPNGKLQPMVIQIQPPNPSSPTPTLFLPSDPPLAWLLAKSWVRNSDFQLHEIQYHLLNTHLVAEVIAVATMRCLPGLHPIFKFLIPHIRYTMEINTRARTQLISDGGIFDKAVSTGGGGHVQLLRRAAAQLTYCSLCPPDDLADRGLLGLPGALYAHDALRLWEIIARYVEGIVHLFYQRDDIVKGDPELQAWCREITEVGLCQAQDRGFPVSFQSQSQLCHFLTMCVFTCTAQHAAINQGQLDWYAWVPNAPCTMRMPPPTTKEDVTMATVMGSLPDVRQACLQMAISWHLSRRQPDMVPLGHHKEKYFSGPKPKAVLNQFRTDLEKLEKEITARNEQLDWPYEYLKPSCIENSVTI
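Purified human 12hLO (150 nM), preincubated 15 min with compound, then 40 uM arachidonic acid for 30 min, room temperature, Hepes pH 7.0 with 0.01% Triton X-100. Hydroperoxide detected by ferrous iron/xylenol orange; 573/405 nm absorbance ratio gives reaction progress.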
PNC inhibitor: blocks assembly of the perinucleolar compartment; PC3M PTB-GFP, PNC prevalence imaging, 16 h; stronger effect = lower value; activity change (PNC), negative = inhibition, % at 10 µM; 140,000 compounds, 3.1% hits; AID 2417;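 active = readout at or below -70, meaning at least 70% loss of cells showing the perinucleolar compartment, a nuclear body marking cancer cells; inconclusive = readout between -30 and a set limit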;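 also: plate controls were DMSO wells for no effect and camptothecin positive control wells for full effect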
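Read-out is percentage of cells bearing a perinucleolar compartment, from automated 20x imaging of fixed, Hoechst-stained PC3M PTB-GFP cells. Cells were seeded 4 h, then exposed 16 h to compound (23 nl of library stock) in duplicate plates.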
* = called active by the depositor; [ ] = another dose, or the depositor's remark. Compounds with a hit are over-represented: about 11% of the library has one in this group of screens. Unless noted, calls follow the shape of the dose curve; as a rule, active = well fitted curve in the direction sought with a large enough effect; inconclusive = small, poorly fitted or top-dose-only effect, or another doubt; inactive = no such curve, though single readings can be large; an effect the other way counts as inactive or inconclusive. Unless noted, % is scaled to controls: 0 for no effect and ±100 for the full control effect.

Results for C/C(=N\NC(=O)CC1(C)OCCO1)c1cccs1 ?
IMPase Li inh: 3.0%; ALDH1A1 block: 11.4%; HPGD block: -4.0%; ALOX12 inhib: 0.5%; PNC inhibitor: -88.4*

Results for O=C(NCCN1CCCCCC1)C1CCC(CNS(=O)(=O)c2cccc3cccnc23)CC1 (stereo not drawn) ?
IMPase Li inh: 12.0%[38.3 µM]; IMPase inh: 8.2; ALDH1A1 block: 12.6µM*; HPGD block: -14.8%; ALOX12 inhib: 7.2%; PNC inhibitor: 9.5

Results for CCCCCCCC1=Cc2ccc(F)cc2C(C(C(C)=O)C(=O)OC)N1C(=O)OC (stereo not drawn) ?
IMPase Li inh: 10.4%; ALDH1A1 block: 13.9%; HPGD block: -4.9%; ALOX12 inhib: -4.1%[11.4 µM]

Results for COc1cc(-c2nc(-c3ccccc3)c(-c3ccc(Br)cc3)[nH]2)cc(OC)c1O ?
IMPase inh: -4.1

How did O=C(NCc1ccccc1)C1COc2ccccc2O1 (stereo not drawn) do in these assays?
IMPase Li inh: 4.6%; IMPase inh: -3.0; ALDH1A1 block: -0.8%; HPGD block: 11.2µM*; ALOX12 inhib: -7.4%; PNC inhibitor: inconclusive

How did CCCCc1ccc(NC(=O)CN2NS(=O)(=O)c3ccccc3C2=O)cc1 do in these assays?
IMPase Li inh: 35.2%[38.3 µM]; IMPase inh: -0.1; ALDH1A1 block: 3.98µM*; HPGD block: -7.2%; ALOX12 inhib: 3.3%; PNC inhibitor: 18.9

What do the screens show for `O=C(CSc1oc(-c2ccco2)nc1S(=O)(=O)c1ccc(F)cc1)NCC1CCCO1` (stereo not drawn)?
IMPase Li inh: 8.3%; IMPase inh: 24.5; ALDH1A1 block: 2.9%; HPGD block: -14.3%; ALOX12 inhib: 1.1%; PNC inhibitor: -118.9*

What do the screens show for `O=C(O)C(C(=O)/C=C/c1ccco1)=C1SCCS1`?
IMPase Li inh: 4.3%[38.3 µM]; IMPase inh: 1.0; ALDH1A1 block: 12.6µM*; HPGD block: -20.9%; ALOX12 inhib: -21.7%; PNC inhibitor: 30.3

How did O=C(O)c1ccc(C[n+]2c(-c3ccccc3)csc2Nc2ccccc2)cc1 do in these assays?
IMPase Li inh: 1.3%; IMPase inh: -3.0; ALDH1A1 block: -13.6%; HPGD block: 15.8µM*; ALOX12 inhib: -0.2%; PNC inhibitor: 71.7

How did CN(C)c1ccc(-c2noc(C3CCN(S(=O)(=O)c4cccc(Cl)c4)CC3)n2)cc1 do in these assays?
IMPase Li inh: 6.2%[38.3 µM]; IMPase inh: 11.6; ALDH1A1 block: inconclusive; HPGD block: inconclusive; ALOX12 inhib: -0.8%; PNC inhibitor: 31.8

What do the screens show for `CCOc1ccc(C(=O)Cc2ccc3oc(C(=O)O)cc3c2)c(O)c1`?
IMPase Li inh: 0.8%; IMPase inh: 5.4; ALDH1A1 block: inconclusive; HPGD block: 7.94µM*; ALOX12 inhib: -4.4%; PNC inhibitor: 4.6

What do the screens show for `CC(CCc1ccccc1)NC(=O)CN1CCN(c2ccc(O)cc2)CC1` (stereo not drawn)?
IMPase Li inh: 3.7%; ALDH1A1 block: 8.91µM*

What do the screens show for `COC(=O)c1c(C)[nH]c(C(=O)CSc2nnnn2-c2ccccc2)c1C`?
IMPase Li inh: 13.6%[38.3 µM]; IMPase inh: 4.3; ALDH1A1 block: 3.4%; HPGD block: -10.6%; ALOX12 inhib: -0.8%; PNC inhibitor: -7.5

Results for O=C(C1CCCCC1)N1CCCC(c2nc3c(nnn3Cc3ccccc3)c(=O)[nH]2)C1 (stereo not drawn) ?
IMPase Li inh: -6.8%[38.3 µM]; IMPase inh: -7.8; ALDH1A1 block: 15.8µM*; HPGD block: 14.1µM*; ALOX12 inhib: -10.9%; PNC inhibitor: -10.3

How did Cc1ccc(SCCNC(=O)C(C)C)cc1 do in these assays?
IMPase Li inh: 14.4%[38.3 µM]; IMPase inh: 6.7; ALDH1A1 block: 4.8%; HPGD block: -27.5%; ALOX12 inhib: -3.5%; PNC inhibitor: -13.9

How did CCOC(=O)c1cnc2ccc(C)cc2c1Nc1ccc(N(CC)CC)cc1 do in these assays?
IMPase inh: 19.0

What do the screens show for `CC(=O)c1ccc(-c2cccc([C@H]3[C@@H]4C=CC[C@@H](C)[C@@H]4C(=O)N3Cc3ccccc3)c2)cc1`?
IMPase Li inh: 11.0%; ALDH1A1 block: 5.0%; HPGD block: -13.3%; ALOX12 inhib: -4.8%[0.00818 µM]

Results for COc1ccc(C2CC(=O)C3=C(C2)Nc2ncnn2C3c2ccccc2C)cc1 (stereo not drawn) ?
IMPase Li inh: 5.5%[38.3 µM]; IMPase inh: -4.9; ALDH1A1 block: inconclusive; HPGD block: -6.0%; ALOX12 inhib: -6.9%; PNC inhibitor: 34.9

Source: PubChem (National Center for Advancing Translational Sciences (NCATS))
